Results published in the supplement of paper PMC10338343.
± gives the standard deviation.

Tested on: MILI (PIWIL2) piRISC loaded with L1MC piRNA (26 nt)
Experiment: pre-steady-state target cleavage rate (min^-1); guide: L1MC piRNA 5'p-UAACUAAAUACUAUGCAAGCUGUAGG; MIWI and MILI are mouse PIWI proteins and EfPiwi is from a freshwater sponge; tags in brackets are library labels; higher = faster piRNA-guided slicing of the target
Details: auxiliary factor: 500 nM mouse GTSF1
Description: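 Cleave-'n-Seq: a library of target RNAs (target site embedded in constant flanks, ACAGCATTCCGCGTTAGTGATATCCG... 5' flank; DNA-blocked outside the site) at 0.1 nM was incubated with 1 nM active mouse MILI or MIWI piRISC (synthetic 5'-monophosphorylated piRNA guide) with or without 500 nM mouse GTSF1 at 33 °C for 1 min to 16 h. Uncleaved targets were sequenced and normalised to non-target controls, and the pooled three trials were fitted to a burst-and-steady-state model to give the pre-steady-state cleavage rate (min^-1; k3 is constrained to at most 1e-4). Sequence is the target site only; target names encode pairing extent (gX:gY) and contiguous / 1-mismatch / 2-mismatch / bulge geometry. Fits with R² ≤ 0 are excluded.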

Sequence | pre-steady-state target cleavage rate
UCCUGCAACAGCUUGCAUAGUUUUUAGUUA | 0.0613 ± 0.0099
UCCUCCUACAGCUUGCAUAGGAUUUAGUUA | 0.0118 ± 0.0044
UCCUGGAUCACCAUGCAUAGUAUUUAGUUA | 0.14 ± 0.019
UCCUGCUACAGCUUGCAUAGUAUUAUCUUA | 0.16 ± 0.035
UCCUGGUACAGCUUGCAUAGUUUUUACUUA | 0.0154 ± 0.008
UCCUCCUACACCUUGCAUAGUAUUUAGUAA | 0.226 ± 0.037
UCCUGGAACAGCUUGCAUAGUAUUUUAGUUA | 0.241 ± 0.02
UCCUGCUACACCUUGCUUAGUAUUUAGUUA | 0.2 ± 0.017
UCCUCCUAGAGCUUGCAUAGUAUUUACAAA | 0.0915 ± 0.027
UCCUGGAUGAGCUUGCAUAGUAUUUAGUA | 0.223 ± 0.025
UCCUGGAACAGCUAGCAUAGUAUUUAGUAA | 0.275 ± 0.03
UCCUGGAUGUCGAACCAUAGUAUAUAGUAA | < 0.0001
UCCUGCUACACGAUGCAUAGUAUUUAGUUA | 0.241 ± 0.022
UCCUCCUACAGCUUGCAUAGUAUUAAGAAA | 0.159 ± 0.036
UCCUGGUACACGAUGCAUAGUAUUUACAAA | 0.00826 ± 0.0057
UCCUGGAUGUCCUUGCAUAGUAGUUAGUUA | 0.13 ± 0.036
UCCUGCAUGAGCUUGCAUAGUAUUUAGUUA | 0.265 ± 0.019
UCCUGGAUGUCCUUGCAUAGUAUUUACGUUA | 0.11 ± 0.023
UCCUGGAUGUCCUUGCAUAUUAUUUAGUUA | 0.038 ± 0.011
UCCUGGAUGAGCUAGCAUAGUAUUUAGUUA | 0.2 ± 0.018
UCCUGGAUGUCGUUGGAAAGUAUUUAGUUA | < 0.0001
UCCUGGUACAGCAUGCAUAGUAUUUACAAA | 0.127 ± 0.033
UCCUGGAUGACUUGCAUAGUAUUUAGUUA | 0.171 ± 0.014
UCCUCGAACAGCUUGCAUAGUAUUUACAAA | 0.0992 ± 0.021

Same assay, conditions: auxiliary factor: none (no GTSF1)

Sequence | pre-steady-state target cleavage rate
UCCUGCAACAGCUUGCAUAGUUUUUAGUUA | 0.00354 ± 0.0029
UCCUGGAUCACCAUGCAUAGUAUUUAGUUA | 0.00489 ± 0.0025
UCCUCCUACACCUUGCAUAGUAUUUAGUAA | 0.0033 ± 0.0026
UCCUGGAACAGCUUGCAUAGUAUUUUAGUUA | 0.0048 ± 0.0033
UCCUGCUACACCUUGCUUAGUAUUUAGUUA | 0.00572 ± 0.0028
UCCUGGAUGAGCUUGCAUAGUAUUUAGUA | 0.00747 ± 0.0025
UCCUGGAACAGCUAGCAUAGUAUUUAGUAA | 0.00673 ± 0.0025
UCCUGGAUGUCGAACCAUAGUAUAUAGUAA | < 0.0001
UCCUGCUACACGAUGCAUAGUAUUUAGUUA | 0.00624 ± 0.0023
UCCUGGAUGUCCUUGCAUAGUAGUUAGUUA | 0.00421 ± 0.002
UCCUGCAUGAGCUUGCAUAGUAUUUAGUUA | 0.01 ± 0.0025
UCCUGGAUGUCCUUGCAUAGUAUUUACGUUA | 0.00693 ± 0.003
UCCUGGAUGUCGAACGUUUGUAUUUAGUAA | < 0.0001
UCCUGGAUGUCCUUGCAUAUUAUUUAGUUA | 0.0028 ± 0.0027
UCCUGGAUGAGCUAGCAUAGUAUUUAGUUA | 0.00679 ± 0.0019
UCCUGGAUGACUUGCAUAGUAUUUAGUUA | 0.004 ± 0.0027
